Test results: PubChem BioAssay (NCATS)
Records with an inconclusive call do not appear. Where a call stands in place of a potency, no number is given. Calls of active or inactive are those of the source. Calls follow the shape of the dose curve; as a rule, active = well fitted inhibition curve with a large enough effect; inconclusive = small, poorly fitted or top-dose-only effect; inactive = flat fitted curve, though single readings scatter.

Test system: C2A
Test: qHTS profiling for inhibitors of Plasmodium falciparum proliferation (AID 504749); also: nearly all actives have a fitted effect of over 60% in size
Settings: P. falciparum in erythrocytes, SYBR Green DNA, 72 h; series mostly up to 28.7 µM
Summary of the method: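 Fluorescence of SYBR Green-bound parasite DNA, read at 485/535 nm, served as the growth measure. Infected erythrocytes were cultured with compound 72 h; artemisinin (0.29 uM) and DMSO wells defined the normalization range.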

| Structure (SMILES) | Potency |
| --- | --- |
| O=C1c2cccc(O)c2C(=O)c2c(O)cccc21 | inactive |
| COc1nccnc1NS(=O)(=O)c1ccc(N)cc1 | inactive |
| O=C1c2ccccc2S(=O)(=O)N1CCCCN1CCN(c2ncccn2)CC1 | inactive |
| OCC(O)CS (stereo not drawn) | inactive |
| CC(CN(C)C)C(C)(O)Cc1ccc(Cl)cc1 (stereo not drawn) | inactive |
| Nc1ncnc(Nc2ccccc2)n1 | inactive |
| NC(=O)CCCCC1CCSS1 (stereo not drawn) | inactive |
| CC(=O)OC[C@H]1O[C@@](COC(C)=O)(O[C@H]2O[C@H](COC(C)=O)[C@@H](OC(C)=O)[C@H](OC(C)=O)[C@H]2OC(C)=O)[C@@H](OC(C)=O)[C@@H]1OC(C)=O | inactive |
| O=C(c1ccccc1)C(O)c1ccccc1 (stereo not drawn) | inactive |
| CC(C)=CCC/C(C)=C/CO | inactive |
| CCOC(=O)[C@H](CCc1ccccc1)N[C@@H](C)C(=O)N1CCC[C@H]1C(=O)O | inactive |
| NCc1ccc(S(N)(=O)=O)cc1 | inactive |
| O=C1CC[C@@H](C(=O)O)N1 | inactive |
| Cc1c(NC(=O)c2cccnc2)c(=O)n(-c2ccccc2)n1C | inactive |
| CCCCCCCCCCC(CO)CCCCCCCC (stereo not drawn) | inactive |
| O=C1c2ccccc2C(=O)C1c1ccc(Br)cc1 | inactive |
| CCCCCCCC(=O)OCC(COC(=O)CCCCCCC)OC(=O)CCCCCCC | inactive |
| CCCCCC(C)N (stereo not drawn) | inactive |
| CC(=O)N[C@@H](Cc1ccc(O)cc1)C(=O)O | inactive |
| CC(=O)Oc1cccc(O)c1 | inactive |
| Cc1onc(-c2ccccc2)c1-c1ccc(S(N)(=O)=O)cc1 | inactive |
| Cc1c(I)c(=O)n(-c2ccccc2)n1C | inactive |
| CN(C(=O)c1c(O)c2ccccc2n(C)c1=O)c1ccccc1 | inactive |
